Experiment [1] is described as follows: NCI Yeast Anticancer Drug Screen. Data for the rad50 strain (AID 155).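 Also: 0% = growth of vehicle-only cultures of the same strain.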 As to conditions: S. cerevisiae rad50 strain growth inhibition, active compounds read high. In a few lines:
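Vehicle-treated cultures provide the reference for the growth inhibition reported for compound-exposed, repair-deficient yeast.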

Experiment [2] in a line: NCI Yeast Anticancer Drug Screen. Data for the mec2-1 strain (AID 157). As to conditions: S. cerevisiae mec2-1 strain, active compounds read high. Put shortly:
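Vehicle-treated cultures served as reference for growth inhibition of compound-exposed mec2-1 yeast.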

Experiment [3] in a line: NCI Yeast Anticancer Drug Screen. Data for the sgs1 mgt1 strain (AID 161).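 Also: 0% = growth of cultures given vehicle only.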 As to conditions: S. cerevisiae sgs1 mgt1 strain, active compounds read high. Put shortly:
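Mutant yeast exposed to compound; growth scored against vehicle-only wells.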

Experiment [4] can be described thus: NCI Yeast Anticancer Drug Screen. Data for the cln2 rad14 strain (AID 165).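 Also: 0% = growth equal to vehicle treated cultures.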 As to conditions: S. cerevisiae cln2 rad14 strain, active compounds read high. Put shortly: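 Each compound was tested on cln2 rad14 yeast. Inhibition of growth was calculated against vehicle-exposed controls.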
Experiment [5] can be described thus: NCI Yeast Anticancer Drug Screen. Data for the bub3 strain (AID 167). As to conditions: S. cerevisiae bub3 mutant strain, active compounds read high. Put shortly: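 Mutant yeast screening strain plus compound; vehicle-treated cultures serve as the 0% inhibition reference.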
The nature of experiment [6]: NCI Yeast Anticancer Drug Screen. Data for the mlh1 rad18 strain (AID 175). As to conditions: S. cerevisiae mlh1 rad18 strain growth inhibition, active compounds read high. Put shortly: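 Vehicle-treated cultures served as the reference for growth inhibition in a yeast strain carrying DNA damage repair alterations exposed to each compound.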
The mark [7] stands for this setting: at 5.0 µM (retest, dose inferred, filed as 0.5).
The mark [8] stands for this setting: at 50.0 µM (retest, dose inferred, filed as 5.0).

Compounds without any hit were thinned out: in the full panel of roughly 79,000, 15% have a hit. A number with no mark means an inactive call. Calls of active or inactive are those of the source. Rule as the data show it: active = growth inhibition above about 70%; inactive = the rest.

For the compound `CCOc1cc2c(cc1O)CC[C@@H]1[C@@H]2CC[C@]2(C)[C@@H](O)CC[C@@H]12`, the growth inhibition in experiment [1] (setting [7]) was 33%; in experiment [1] (setting [8]) it was 39%; in experiment [1] (at 50.0 µM) it was 41%; in experiment [2] (setting [7]), 13%; in experiment [2] (setting [8]) it was 33%; in experiment [2] (at 50.0 µM), -10.4%. The growth inhibition is 13% in experiment [3] (setting [7]); 34% in experiment [3] (setting [8]); 46.8% in experiment [3] (at 50.0 µM); 12% in experiment [4] (setting [7]); 30% in experiment [4] (setting [8]); 33.4% in experiment [4] (at 50.0 µM). Moreover, the growth inhibition in experiment [5] (setting [7]) is 25%; in experiment [5] (setting [8]) it was 39%; in experiment [5] (at 50.0 µM), 44.2%; in experiment [6] (setting [7]), 27%; in experiment [6] (setting [8]), 42%; in experiment [6] (at 50.0 µM) it was 40.8%.

Consider `CC(C)(CN1CCCCC1)C(=O)CC(SCCS(=O)(=O)O)c1ccc(Cl)c(Cl)c1` (configuration not stated), for which the growth inhibition in experiment [1] (setting [7]) is 62%; in experiment [1] (setting [8]), 97% (active); in experiment [1] (at 50.0 µM), 95.8% (active); in experiment [2] (setting [7]) it was 33%; in experiment [2] (setting [8]), 97% (active); in experiment [2] (at 50.0 µM), 94% (active). Moreover, the growth inhibition is 33% in experiment [3] (setting [7]); 95% (active) in experiment [3] (setting [8]); 97.4% (active) in experiment [3] (at 50.0 µM); 38% in experiment [4] (setting [7]); 98% (active) in experiment [4] (setting [8]); 88.2% (active) in experiment [4] (at 50.0 µM). Further, the growth inhibition is 58% in experiment [5] (setting [7]); 99% (active) in experiment [5] (setting [8]); 98% (active) in experiment [5] (at 50.0 µM); 41% in experiment [6] (setting [7]); 97% (active) in experiment [6] (setting [8]); 97% (active) in experiment [6] (at 50.0 µM).

Turning to `C=CS(=O)(=O)Cc1ccc(Cl)cc1`, the growth inhibition in experiment [1] (setting [7]) is -126%; in experiment [1] (setting [8]), 91% (active); in experiment [1] (at 50.0 µM) it was 98.6% (active); in experiment [2] (setting [7]), -31%; in experiment [2] (setting [8]), 91% (active); in experiment [2] (at 50.0 µM), 97.2% (active). In addition, the growth inhibition in experiment [3] (setting [7]) is -33%; in experiment [3] (setting [8]), 91% (active); in experiment [3] (at 50.0 µM) it was 94.2% (active); in experiment [4] (setting [7]), -42%; in experiment [4] (setting [8]) it was 84% (active); in experiment [4] (at 50.0 µM), 93.9% (active). Also, the growth inhibition is -48% in experiment [5] (setting [7]); 94% (active) in experiment [5] (setting [8]); 97% (active) in experiment [5] (at 50.0 µM); -108% in experiment [6] (setting [7]); 95% (active) in experiment [6] (setting [8]); 97.4% (active) in experiment [6] (at 50.0 µM).

As to `CC(c1ccc2ccccc2c1)c1c(F)cccc1C(=O)O` (configuration not stated), the growth inhibition is 2% in experiment [1] (setting [7]); 50% in experiment [1] (setting [8]); 98.7% (active) in experiment [1] (at 50.0 µM); 0% in experiment [2] (setting [7]); 54% in experiment [2] (setting [8]); 98.3% (active) in experiment [2] (at 50.0 µM). For the same compound, the growth inhibition is 0% in experiment [3] (setting [7]); 12% in experiment [3] (setting [8]); 97.2% (active) in experiment [3] (at 50.0 µM); -4% in experiment [4] (setting [7]); 64% in experiment [4] (setting [8]); 98.6% (active) in experiment [4] (at 50.0 µM). The growth inhibition in experiment [5] (setting [7]) is -9%; in experiment [5] (setting [8]) it was 41%; in experiment [5] (at 50.0 µM), 97.6% (active); in experiment [6] (setting [7]) it was -16%; in experiment [6] (setting [8]), 61%; in experiment [6] (at 50.0 µM) it was 98.5% (active).

For `CCN(CC)CCOc1ccc(C(O)(Cc2ccc(Cl)cc2)c2ccccc2)cc1` (configuration not stated), the growth inhibition in experiment [1] (setting [7]) is 39%; in experiment [1] (setting [8]), 90% (active); in experiment [1] (at 50.0 µM) it was 90.9% (active); in experiment [2] (setting [7]) it was 35%; in experiment [2] (setting [8]), 87% (active); in experiment [2] (at 50.0 µM) it was 83.8% (active). Also, the growth inhibition was 58% in experiment [3] (setting [7]); 95% (active) in experiment [3] (setting [8]); 97.5% (active) in experiment [3] (at 50.0 µM); 56% in experiment [4] (setting [7]); 93% (active) in experiment [4] (setting [8]); 98.3% (active) in experiment [4] (at 50.0 µM). Moreover, the growth inhibition in experiment [5] (setting [7]) is 57%; in experiment [5] (setting [8]), 89% (active); in experiment [5] (at 50.0 µM), 81.2% (active); in experiment [6] (setting [7]), 51%; in experiment [6] (setting [8]), 89% (active); in experiment [6] (at 50.0 µM) it was 97.2% (active).

`O=S1OCCS1` (configuration not stated): the growth inhibition was 10% in experiment [1] (setting [7]); 87% (active) in experiment [1] (setting [8]); 98.8% (active) in experiment [1] (at 50.0 µM); 4% in experiment [2] (setting [7]); 90% (active) in experiment [2] (setting [8]); 99% (active) in experiment [2] (at 50.0 µM). Moreover, the growth inhibition in experiment [3] (setting [7]) was 11%; in experiment [3] (setting [8]) it was 87% (active); in experiment [3] (at 50.0 µM) it was 98.5% (active); in experiment [4] (setting [7]), -3%; in experiment [4] (setting [8]) it was 74% (active); in experiment [4] (at 50.0 µM), 97.4% (active). For the same compound, the growth inhibition in experiment [5] (setting [7]) was -1%; in experiment [5] (setting [8]), 92% (active); in experiment [5] (at 50.0 µM), 99.2% (active); in experiment [6] (setting [7]) it was 7%; in experiment [6] (setting [8]) it was 95% (active); in experiment [6] (at 50.0 µM) it was 98.7% (active).

Regarding `CCCCCCCCCC[N+](C)(C)CCC[N+](C)(C)CCCCCCCCCC`, the growth inhibition in experiment [1] (setting [7]) was 42%; in experiment [1] (setting [8]), 93% (active); in experiment [1] (at 50.0 µM), 89.5% (active); in experiment [2] (setting [7]) it was 20%; in experiment [2] (setting [8]), 88% (active); in experiment [2] (at 50.0 µM), 91.2% (active). For the same compound, the growth inhibition in experiment [3] (setting [7]) was 37%; in experiment [3] (setting [8]) it was 98% (active); in experiment [3] (at 50.0 µM) it was 88.3% (active); in experiment [4] (setting [7]), 32%; in experiment [4] (setting [8]) it was 88% (active); in experiment [4] (at 50.0 µM), 78.2% (active). The growth inhibition was 31% in experiment [5] (setting [7]); 95% (active) in experiment [5] (setting [8]); 62.6% in experiment [5] (at 50.0 µM); 31% in experiment [6] (setting [7]); 89% (active) in experiment [6] (setting [8]); 61.8% in experiment [6] (at 50.0 µM).

Consider `CC(=O)OC1C(O)C(C)OC(OC(=O)C2CCC3C(C2)OC2(CC(OC(=O)/C=C/c4ccccc4)C(C)CO2)C32CO2)C1OC1OC(C)C(O)C(O)C1O` (configuration not stated), for which the growth inhibition in experiment [1] (setting [7]) was 23%; in experiment [1] (setting [8]), 97% (active); in experiment [1] (at 50.0 µM), 88% (active); in experiment [2] (setting [7]), 18%; in experiment [2] (setting [8]), 98% (active); in experiment [2] (at 50.0 µM) it was 89.9% (active). The growth inhibition in experiment [3] (setting [7]) was 26%; in experiment [3] (setting [8]) it was 98% (active); in experiment [3] (at 50.0 µM), 47.1%; in experiment [4] (setting [7]) it was 17%; in experiment [4] (setting [8]) it was 92% (active); in experiment [4] (at 50.0 µM), 75.6% (active). In addition, the growth inhibition in experiment [5] (setting [7]) was 21%; in experiment [5] (setting [8]), 97% (active); in experiment [5] (at 50.0 µM), 88% (active); in experiment [6] (setting [7]), 34%; in experiment [6] (setting [8]) it was 97% (active); in experiment [6] (at 50.0 µM) it was 88% (active).

As for `Cc1cc2c(C(C)C)c(O)c(O)c(C=Nc3ccc(C(=O)O)cc3)c2c(O)c1-c1c(C)cc2c(C(C)C)c(O)c(O)c(C=Nc3ccc(C(=O)O)cc3)c2c1O`, the growth inhibition in experiment [1] (setting [7]) was 14%; in experiment [1] (setting [8]), 97% (active); in experiment [1] (at 50.0 µM), 91.8% (active); in experiment [2] (setting [7]), 27%; in experiment [2] (setting [8]), 98% (active); in experiment [2] (at 50.0 µM), 91.2% (active). For the same compound, the growth inhibition was 34% in experiment [3] (setting [7]); 97% (active) in experiment [3] (setting [8]); 61.4% in experiment [3] (at 50.0 µM); -3% in experiment [4] (setting [7]); 95% (active) in experiment [4] (setting [8]); 73.3% (active) in experiment [4] (at 50.0 µM). Moreover, the growth inhibition in experiment [5] (setting [7]) is 4%; in experiment [5] (setting [8]) it was 98% (active); in experiment [5] (at 50.0 µM) it was 58.5%; in experiment [6] (setting [7]), 40%; in experiment [6] (setting [8]), 98% (active); in experiment [6] (at 50.0 µM), 86.3% (active).

(Values after PubChem BioAssay (NCI).)
